# Data: PubChem BioAssay (NCI)
# Compounds without any hit were thinned out: in the full panel of roughly 83,000, 20% have a hit.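 Note: values are percent growth. 100 is the growth of untreated cells, values between 100 and 0 indicate rising inhibition; between -100 and 0 indicates cell death.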 Values without a mark were called inactive. Calls of active or inactive are those of the source. The calls were made as follows: active = growth percent below 10; inactive = the rest.
# What was measured:
# Test in all cases: NCI-60 one-dose screen, 48 h (100 = growth as untreated, 0 = no growth, -100 = all killed)
# Conditions in all cases: 10 µM unless noted
# DU-145 prostate = test system: DU-145 prostate
# K-562 leukemia = test system: K-562 leukemia
# MALME-3M melanoma = test system: MALME-3M melanoma
# MDA-MB-231 breast = test system: MDA-MB-231 breast
# RXF 393 renal = test system: RXF 393 renal
# SF-268 CNS = test system: SF-268 CNS
# SF-295 CNS = test system: SF-295 CNS
# SF-539 CNS = test system: SF-539 CNS
# UACC-257 melanoma = test system: UACC-257 melanoma
# M14 melanoma = test system: M14 melanoma
# HCT-15 colon = test system: HCT-15 colon
# HT29 colon = test system: HT29 colon
# SNB-75 CNS = test system: SNB-75 CNS
# SNB-19 CNS = test system: SNB-19 CNS
# U251 CNS = test system: U251 CNS
# PC-3 prostate = test system: PC-3 prostate
# SK-MEL-5 melanoma = test system: SK-MEL-5 melanoma
# LOX IMVI melanoma = test system: LOX IMVI melanoma
# SK-MEL-28 melanoma = test system: SK-MEL-28 melanoma
Structure (SMILES),growth (DU-145 prostate),growth (K-562 leukemia),growth (MALME-3M melanoma),growth (MDA-MB-231 breast),growth (RXF 393 renal),growth (SF-268 CNS),growth (SF-295 CNS),growth (SF-539 CNS),growth (UACC-257 melanoma),growth (M14 melanoma),growth (HCT-15 colon),growth (HT29 colon),growth (SNB-75 CNS),growth (SNB-19 CNS),growth (U251 CNS),growth (PC-3 prostate),growth (SK-MEL-5 melanoma),growth (LOX IMVI melanoma),growth (SK-MEL-28 melanoma)
Brc1ccc2c(c1)c(-c1nc(-c3c[nH]c4ncccc34)cs1)cn2CCCN1CCCCC1,-44.4% (active),-64.4% (active),-45.9% (active),-43.3% (active),23.6%,7.71% (active),27.3%,-77.6% (active),66.1%,-81.4% (active),-80% (active),-87.2% (active),67.6%,-68.3% (active),-84.2% (active),2.12% (active),-59.5% (active),-93.5% (active),-84.8% (active)
Cn1cc(-c2csc(-c3cn(CCCN4CCCCC4)c4ccc(Br)cc34)n2)c2cccnc21,-26.5% (active),-63.6% (active),-25.7% (active),-50.7% (active),23.3%,46.1%,31.8%,-73% (active),68.1%,-88.1% (active),-78.2% (active),-72.8% (active),63.6%,-45.3% (active),-80.6% (active),-8.66% (active),-33.7% (active),-71.4% (active),-86.6% (active)
CCCCCCCN(CCCCCCC)C(=N)c1ccnc2ccccc12,1.08% (active),-14.9% (active),-76.2% (active),-71.3% (active),-76% (active),33%,-78.3% (active),-82% (active),-69.4% (active),-64% (active),-72.1% (active),-50.2% (active),-68.3% (active),-51.1% (active),-87.5% (active),-22.4% (active),-98.3% (active),-94.4% (active),-74.1% (active)
C=C1C(=O)O[C@H]2[C@H]1CC/C(COC(=O)NCc1c[nH]c3ccccc13)=C\CC[C@@]1(C)O[C@@H]21,29.2%,12.7%,52.7%,42%,17.5%,70.8%,94.6%,7.38% (active),75.2%,48.7%,4.35% (active),8.59% (active),72.1%,69.4%,82.8%,50.4%,45.2%,16.4%,33.9%
Cc1cccc(C)c1NCc1nc(-c2ccccc2)n[nH]1,106%,100%,98.6%,103%,121%,101%,98.1%,93.2%,100%,97.9%,101%,103%,89.7%,94.7%,101%,100%,102%,97.9%,96.8%
Cc1ccc(C)c2c1CCC2C(C)C (configuration not stated),103%,90.4%,101%,99.6%,112%,96.8%,102%,97.5%,89.6%,95%,109%,105%,88.4%,101%,96.7%,90.1%,98.5%,96%,103%
C[C@@H]1CCCCCCCCC[C@H](O)C(=O)C[C@@H](SC[C@@H](O)C(=O)O)C(=O)O1,95.2%,15.5%,94.7%,96%,112%,98%,104%,97.8%,83.4%,87%,87.3%,82.1%,95.2%,102%,89.4%,83%,104%,71.8%,107%
Cc1cc(N2CCN(C)CC2)nc(N(CCNc2ccnc3cc(Cl)ccc23)Cc2ccco2)n1,56.8%,1.61% (active),-57.7% (active),9.87% (active),40.4%,52.8%,-15.3% (active),-68.3% (active),5.22% (active),-87.5% (active),18.1%,5.75% (active),66.3%,36.8%,39.3%,34.8%,-82% (active),-5.64% (active),-72.3% (active)
